Results filed as inconclusive are left out. The list shows a part of the results. The source made the active and inactive calls. Unless noted, calls follow the shape of the dose curve; as a rule, active = well fitted curve in the direction sought with a large enough effect; inconclusive = small, poorly fitted or top-dose-only effect, or another doubt; inactive = no such curve, though single readings can be large; an effect the other way counts as inactive or inconclusive. Peptide text beside a SMILES is read from it.
Experiments:
[1] = target: Endonuclease 4 (Escherichia coli (strain K12)) (UniProt P0A6C1); experiment: Counterscreen for APE1 Inhibitors: qHTS Validation Assay for Inhibitors of Endonuclease IV (AID 1708)
Procedure, shortened: (§1)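 Enzyme (2 nM) + compound, 15 min RT; add 50 nM TAMRA/BHQ-2 THF-site dsDNA; kinetic read ex525/em598, 3 reads/60 s; activity = read 3 − read 1. Buffer Tris pH 7.5, 50 mM NaCl, 2 mM MgCl2, DTT, Tween-20.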

[2] = qHTS for differential inhibitors of proliferation of Plasmodium falciparum line W2 (AID 1883); settings: Potency: Plasmodium falciparum W2 proliferation inhibition;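 also: parasites grown with compound for 72 h before lysis and staining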; also: potency is read from the fitted curve at half-maximal effect
[3] = target: ATP-dependent DNA helicase Q1 (Homo sapiens) (UniProt P46063); experiment: qHTS Validation Assay for Inhibitors of RecQ-Like Dna Helicase 1 (RECQ1) (AID 2353); also: potency is read from the fitted curve at half-maximal effect
ATP-dependent DNA helicase Q1 (Homo sapiens), sequence (P46063 whole entry, looked up): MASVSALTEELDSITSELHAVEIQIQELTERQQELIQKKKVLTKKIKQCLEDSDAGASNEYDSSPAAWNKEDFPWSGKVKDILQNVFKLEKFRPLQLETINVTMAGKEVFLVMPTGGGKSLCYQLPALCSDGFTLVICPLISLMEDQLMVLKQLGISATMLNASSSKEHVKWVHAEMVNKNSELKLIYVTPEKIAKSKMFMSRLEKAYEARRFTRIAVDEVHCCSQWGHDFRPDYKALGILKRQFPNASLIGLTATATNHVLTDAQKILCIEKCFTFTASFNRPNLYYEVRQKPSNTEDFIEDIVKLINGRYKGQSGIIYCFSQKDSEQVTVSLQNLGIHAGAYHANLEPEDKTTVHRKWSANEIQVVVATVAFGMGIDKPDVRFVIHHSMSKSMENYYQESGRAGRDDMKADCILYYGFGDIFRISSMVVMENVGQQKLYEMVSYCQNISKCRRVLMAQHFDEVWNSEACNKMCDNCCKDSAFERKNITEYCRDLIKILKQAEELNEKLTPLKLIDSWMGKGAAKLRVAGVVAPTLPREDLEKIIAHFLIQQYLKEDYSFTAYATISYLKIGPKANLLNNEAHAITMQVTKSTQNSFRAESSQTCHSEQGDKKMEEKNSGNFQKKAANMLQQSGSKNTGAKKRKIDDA
Procedure, shortened: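 RECQ1T1 50 nM; forked duplex (20 bp + 30-nt ss tails) 200 nM, ATP 2 mM final; pH 8.0, 2 mM MgCl2, 2.5 ug/ml poly(dI-dC); 15 min compound preincubation; discontinuous kinetic read over 2 h at RT.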

[4] = Cytometric Cell-Based qHTS for Inhibitors of the mTORC1 Signaling Pathway in MEF (Tsc2-/-, p53-/-) Cells (AID 2660); also: potency is read from the fitted curve at half-maximal effect
Procedure, shortened: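 Tsc2-/-, p53-/- MEFs (empty vector) exposed to compound 24 h at 37 C, fixed, stained with Alexa-488 anti-phospho-rpS6 Ser235/236 and propidium iodide. Acumen laser scanning; phospho-S6/PI ratio thresholded against 7.5 nM rapamycin, reported as % positive cells.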

[5] = High Content Imaging Cell-Based qHTS for Inhibitors of the mTORC1 Signaling Pathway in MEF (Tsc2-/-, p53-/-) Cells (AID 2666);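 also: percent of cells scored positive for phospho-rpS6 Ser235/236 immunostaining by imaging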; also: potency is read from the fitted curve at half-maximal effect
Procedure, shortened: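 Inhibition of rpS6 phosphorylation is measured by immunofluorescence imaging in empty-vector Tsc2-/-, p53-/- mouse embryonic fibroblasts after 24 hrs compound exposure at 37 degree Celsius. Results are reported as % positive cells per well.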

[6] = High Content Imaging Cell-Based qHTS for Inhibitors of the mTORC1 Signaling Pathway in MEF Cells (AID 2667); also: potency is read from the fitted curve at half-maximal effect
Procedure, shortened: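 Fixed-cell imaging of phospho-S6 (Ser235/236, Alexa-488) after 24 hrs of compound treatment at 37 degree Celsius. Signal was normalized to Hoechst, and thresholds from the highest and lowest wells split cells into % active versus % non-active.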

[7] = Validation screen for small molecules that induce DNA re-replication in MCF 10A normal breast cells (AID 463097); also: nearly all actives have a fitted effect of over 60% in size; also: potency is read from the fitted curve at half-maximal effect
Procedure, shortened: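 250 MCF 10A cells/well; compound pin-transferred; 48 hr, 37 C, 5% CO2; Hoechst 40 min; imaged 405/500-530 nm. Hits = more high-intensity nuclei.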

[8] = target: DNA polymerase III PolC-type (Bacillus subtilis (strain 168)) (UniProt P13267); experiment: qHTS Validation Assay for the Inhibitors of DNA Replication in Gram-Positive Bacteria (AID 485295); also: potency is read from the fitted curve at half-maximal effect
DNA polymerase III PolC-type (Bacillus subtilis (strain 168)), sequence (P13267 whole entry, looked up): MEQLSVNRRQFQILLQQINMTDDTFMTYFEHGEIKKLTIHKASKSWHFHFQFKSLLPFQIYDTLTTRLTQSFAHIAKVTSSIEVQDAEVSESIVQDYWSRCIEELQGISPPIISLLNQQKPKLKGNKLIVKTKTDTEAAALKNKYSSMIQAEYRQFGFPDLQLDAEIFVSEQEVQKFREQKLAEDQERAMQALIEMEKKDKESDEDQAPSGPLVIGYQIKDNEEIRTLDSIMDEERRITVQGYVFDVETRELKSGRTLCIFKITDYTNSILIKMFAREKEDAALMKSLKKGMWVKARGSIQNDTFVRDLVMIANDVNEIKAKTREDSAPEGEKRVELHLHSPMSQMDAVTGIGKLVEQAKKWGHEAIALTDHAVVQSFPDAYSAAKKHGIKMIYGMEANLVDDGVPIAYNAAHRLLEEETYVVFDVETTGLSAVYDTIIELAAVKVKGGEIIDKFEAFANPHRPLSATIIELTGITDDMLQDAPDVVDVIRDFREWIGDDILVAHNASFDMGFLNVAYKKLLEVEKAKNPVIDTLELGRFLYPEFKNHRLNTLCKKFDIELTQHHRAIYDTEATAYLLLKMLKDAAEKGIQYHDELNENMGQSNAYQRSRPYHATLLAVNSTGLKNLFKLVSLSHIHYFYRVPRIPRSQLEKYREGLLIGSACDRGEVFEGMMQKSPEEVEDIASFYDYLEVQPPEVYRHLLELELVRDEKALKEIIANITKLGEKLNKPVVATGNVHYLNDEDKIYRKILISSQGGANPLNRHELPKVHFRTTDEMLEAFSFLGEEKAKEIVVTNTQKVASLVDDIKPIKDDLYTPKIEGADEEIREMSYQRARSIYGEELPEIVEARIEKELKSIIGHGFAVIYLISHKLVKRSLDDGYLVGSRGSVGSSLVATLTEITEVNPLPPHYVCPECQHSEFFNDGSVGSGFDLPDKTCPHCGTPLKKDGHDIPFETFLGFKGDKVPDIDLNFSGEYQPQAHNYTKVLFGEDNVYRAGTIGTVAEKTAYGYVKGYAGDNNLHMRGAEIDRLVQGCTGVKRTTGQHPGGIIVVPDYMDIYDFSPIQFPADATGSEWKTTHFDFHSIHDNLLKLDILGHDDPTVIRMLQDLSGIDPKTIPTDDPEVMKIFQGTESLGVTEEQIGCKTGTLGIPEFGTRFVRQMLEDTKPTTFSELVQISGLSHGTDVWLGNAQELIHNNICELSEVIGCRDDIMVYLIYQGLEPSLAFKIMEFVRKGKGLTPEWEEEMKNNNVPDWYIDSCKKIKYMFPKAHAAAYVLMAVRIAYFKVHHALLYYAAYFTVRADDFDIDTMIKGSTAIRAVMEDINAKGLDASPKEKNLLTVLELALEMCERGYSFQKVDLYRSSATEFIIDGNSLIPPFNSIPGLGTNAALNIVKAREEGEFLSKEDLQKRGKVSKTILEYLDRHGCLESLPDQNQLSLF
Procedure, shortened: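 PicoGreen fluorescence (ex 480–485/em 535–540 nm) reports dsDNA synthesized on ssM13Gori template with dNTPs/NTPs. Enzyme: holoenzyme rebuilt from purified PolC, beta subunit, SSB and primase. Compound preincubated before substrate addition; RT throughout.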

[9] = target: Tumor susceptibility gene 101 protein (Homo sapiens) (UniProt Q99816); experiment: qHTS Validation Assay for Iinhibitors of HIV-1 Budding by Blocking the Interaction of PTAP/TSG101 (AID 485342; calls by dose curve)
Tumor susceptibility gene 101 protein (Homo sapiens), sequence (Q99816 whole entry, looked up, the tested form may be a part): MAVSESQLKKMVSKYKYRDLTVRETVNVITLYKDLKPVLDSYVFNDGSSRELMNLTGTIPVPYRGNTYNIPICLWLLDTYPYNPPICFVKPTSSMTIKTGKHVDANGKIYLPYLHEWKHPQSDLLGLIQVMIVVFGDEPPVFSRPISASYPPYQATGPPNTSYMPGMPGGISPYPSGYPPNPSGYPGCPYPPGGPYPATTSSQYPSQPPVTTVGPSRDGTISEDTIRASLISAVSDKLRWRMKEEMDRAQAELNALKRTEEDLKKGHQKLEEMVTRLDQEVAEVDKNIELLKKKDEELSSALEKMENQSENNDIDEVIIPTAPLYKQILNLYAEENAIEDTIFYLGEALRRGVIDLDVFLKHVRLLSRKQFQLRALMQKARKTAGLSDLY
Procedure, shortened: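 FP read-out: FITC-PTAP peptide, 50 nM final, binding Tsg101 binding domain, 10 uM final; 20 min r.t.; 10 mM HEPES pH 7.5, 0.15 M NaCl, 0.01% Tween 20, 3 mM EDTA, 0.1 mM TCEP.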

[10] = qHTS Validation Assay to Find Inhibitors of Chronic Active B-Cell Receptor Signaling (AID 485345; active = well fitted curve in the direction sought with a large enough effect in the main read-out, with a control signal flat, not every such curve was filed as active; also: potency is read from the fitted curve at half-maximal effect)
Procedure, shortened: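 TMD8 ABC-DLBCL cells with dox-inducible green luciferase–IκBα fusion and red native luciferase; compounds 46 uM–3 nM, 4 h at 37C with doxycycline in 0.5% FBS IMDM. Green/red ratio normalized to basal and 10 uM MG-132.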

[11] = qHTS for differential inhibitors of proliferation of Plasmodium falciparum line 7G8 (AID 1815);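 also: parasite growth measured after three days of incubation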; also: potency is read from the fitted curve at half-maximal effect
[12] = qHTS for differential inhibitors of proliferation of Plasmodium falciparum line GB4 (AID 1816); settings: Potency: Plasmodium falciparum GB4 proliferation inhibition;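 also: parasite growth measured after 72 h incubation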; also: potency is read from the fitted curve at half-maximal effect
[13] = qHTS for differential inhibitors of proliferation of Plasmodium falciparum line 3D7 (AID 1876); also: potency is read from the fitted curve at half-maximal effect
[14] = qHTS for differential inhibitors of proliferation of Plasmodium falciparum line D10 (AID 1877);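 also: parasites grown with compound for 72 h before DNA staining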; also: potency is read from the fitted curve at half-maximal effect
[15] = qHTS for differential inhibitors of proliferation of Plasmodium falciparum line Dd2 (AID 1882); settings: Potency: Plasmodium falciparum Dd2 proliferation inhibition; also: nearly all actives have a fitted effect of over 65% in size; also: potency is read from the fitted curve at half-maximal effect
Procedure, shortened: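 SYBR Green DNA fluorescence (ex 485, em 535 nm) after overnight lysis quantifies parasite growth; compound exposure lasted 72 h at 37 C on infected red cells at 2.5% hematocrit, 0.3% parasitemia (final). Artemisinin 0.29 uM and vehicle wells define normalization.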

[16] = qHTS for differential inhibitors of proliferation of Plasmodium falciparum line HB3 (AID 1886); settings: Potency: Plasmodium falciparum HB3 proliferation inhibition;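 also: parasites grown with compound for 72 h before SYBR Green readout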; also: potency is read from the fitted curve at half-maximal effect
[17] = target: RecQ-like DNA helicase BLM (Homo sapiens) (UniProt P54132); experiment: qHTS Validation Assay for Inhibitors of Bloom's syndrome helicase (BLM) (AID 2364); also: potency is read from the fitted curve at half-maximal effect
RecQ-like DNA helicase BLM (Homo sapiens), sequence (P54132 whole entry, looked up): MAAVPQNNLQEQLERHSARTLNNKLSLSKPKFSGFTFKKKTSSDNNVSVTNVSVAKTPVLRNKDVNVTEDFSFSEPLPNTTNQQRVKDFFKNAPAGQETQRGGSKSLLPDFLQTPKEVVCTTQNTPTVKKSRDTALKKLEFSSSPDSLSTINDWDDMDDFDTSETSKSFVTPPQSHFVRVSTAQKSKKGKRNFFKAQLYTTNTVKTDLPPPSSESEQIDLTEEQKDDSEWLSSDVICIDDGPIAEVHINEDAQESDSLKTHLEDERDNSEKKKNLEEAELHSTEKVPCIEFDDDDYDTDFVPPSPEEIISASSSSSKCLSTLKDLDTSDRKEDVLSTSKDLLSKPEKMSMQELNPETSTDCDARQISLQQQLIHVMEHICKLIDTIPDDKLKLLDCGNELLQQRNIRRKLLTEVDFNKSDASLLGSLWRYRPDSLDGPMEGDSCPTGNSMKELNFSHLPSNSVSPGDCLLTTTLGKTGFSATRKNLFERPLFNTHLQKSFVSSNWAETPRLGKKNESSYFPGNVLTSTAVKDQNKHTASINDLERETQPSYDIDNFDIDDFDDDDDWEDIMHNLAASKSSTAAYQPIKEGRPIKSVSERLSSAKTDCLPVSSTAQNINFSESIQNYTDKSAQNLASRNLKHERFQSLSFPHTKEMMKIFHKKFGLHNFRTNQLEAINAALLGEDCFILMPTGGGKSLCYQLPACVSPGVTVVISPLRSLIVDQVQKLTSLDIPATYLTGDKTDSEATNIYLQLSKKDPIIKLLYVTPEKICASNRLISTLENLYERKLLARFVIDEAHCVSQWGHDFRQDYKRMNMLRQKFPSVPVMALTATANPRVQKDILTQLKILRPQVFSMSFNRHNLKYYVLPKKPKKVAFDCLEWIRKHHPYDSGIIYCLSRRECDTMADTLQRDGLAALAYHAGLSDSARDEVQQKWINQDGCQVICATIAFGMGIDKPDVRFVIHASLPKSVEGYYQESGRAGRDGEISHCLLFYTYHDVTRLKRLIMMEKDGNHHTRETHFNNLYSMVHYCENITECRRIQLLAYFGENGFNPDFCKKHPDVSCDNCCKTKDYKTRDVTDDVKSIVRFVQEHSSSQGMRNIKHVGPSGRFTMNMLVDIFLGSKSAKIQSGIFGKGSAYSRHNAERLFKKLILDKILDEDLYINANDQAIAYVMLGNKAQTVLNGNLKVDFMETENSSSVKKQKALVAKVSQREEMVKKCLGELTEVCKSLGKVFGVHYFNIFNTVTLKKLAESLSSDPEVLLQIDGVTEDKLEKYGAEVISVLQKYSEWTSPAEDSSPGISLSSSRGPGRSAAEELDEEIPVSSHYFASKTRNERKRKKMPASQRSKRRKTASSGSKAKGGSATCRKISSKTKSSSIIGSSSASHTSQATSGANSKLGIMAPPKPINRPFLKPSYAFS
Procedure, shortened: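 BLM 50 nM in 25 mM Tris-HCl pH 8.0, 5 mM NaCl, 2 mM MgCl2, 1 mM DTT, 0.01% Tween-20, 2.5 ug/ml poly(dI-dC); 15 min cpd preinc, RT. Start: 200 nM forked DNA + 2 mM ATP (final). TAMRA read, 2 reads 2 h apart.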

[18] = qHTS Assay for Identification of Small Molecule Inducers of Hypoxia Response (AID 2120; active = well fitted curve in the direction sought with a large enough effect in the signal ratio, with a control signal flat, not every such curve was filed as active; the % refers to the signal ratio)
Procedure, shortened: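 Cell-based qHTS for reporter induction: hypoxia response element controlled beta-lactamase in ME-180 cells. Compounds incubated 17 h at 37 degrees C; activity from blue/green (460/530 nm) ratio, inducers ranked by AC50.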

[19] = qHTS Assay for Modulators of Human Peripheral Myelin Protein 22 (PMP22) Expression/Activity (AID 1967; active = well fitted curve in the direction sought with a large enough effect in the signal ratio; the % refers to the signal ratio)
Procedure, shortened: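 Mouse MSC80 Schwann line, Pmp22 promoter–CBG68 reporter, EF-alpha–CBR internal control. 24h compound exposure, 37 °C/5% CO2, DMEM + 10% FBS. Readout: corrected green/red luminescence ratio, normalized to untreated cells; concentration-response curves fitted and classified.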

[20] = target: Endonuclease 4 (Escherichia coli (strain K12)) (UniProt P0A6C1); experiment: Counterscreen for APE1 Inhibitors: qHTS Assay for Inhibitors of Endonuclease IV (AID 2565)
Procedure, shortened: as §1

Measured: Potency

CNC[C@H](O)c1ccc(O)c(O)c1
active: [2] 14.1 µM | [6] 26.1 µM
inactive: [1] | [3] | [4] | [5] | [7] | [8] | [9] | [10]

O=C(c1ccccc1)c1ccc2n1CCC2C(=O)O (centres undefined)
inactive: [1] | [11] | [12] | [13] | [14] | [15] | [2] | [16] | [3] | [4] | [5] | [6] | [7] | [8] | [9] | [10]

O=c1cc(N2CCOCC2)oc2c(-c3ccccc3)cccc12
inactive: [1] | [13] | [14] | [15] | [16] | [3] | [8] | [9]
active: [4] 3.69 µM | [5] 9.27 µM | [6] 0.414 µM | [10] 2.59 µM

NC(=NCc1ccccc1)NC(=O)c1nc(Cl)c(N)nc1N
active: [11] 2 µM | [12] 3.16 µM | [13] 0.562 µM | [14] 0.891 µM | [2] 5.01 µM | [16] 1 µM
inactive: [1] | [3] | [17] | [4] | [5] | [6] | [8] | [9]

CN(C)CCCC1(c2ccc(F)cc2)OCc2cc(C#N)ccc21 (centres undefined)
inactive: [1] | [3] | [4] | [5] | [6] | [7] | [8] | [9] | [10]
active: [13] 10 µM | [2] 2.24 µM

O=c1c(O)c(-c2cc(O)c(O)c(O)c2)oc2cc(O)cc(O)c12
inactive: [1] | [4] | [5] | [7] | [9] | [10]
active: [13] 10 µM | [15] 4.47 µM | [2] 14.1 µM | [3] 0.891 µM | [17] 14.1 µM | [8] 15 µM

OC(CN1CCN(c2cccc(Cl)c2)CC1)C(c1ccccc1)c1ccccc1 (centres undefined)
inactive: [3] | [4] | [5] | [6] | [8] | [9] | [10]
active: [11] 14.1 µM | [2] 10 µM

CCCCC(CC)COC(=O)C(C#N)=C(c1ccccc1)c1ccccc1 (centres undefined)
inactive: [18]

c1ccc2[nH]c(-c3cscn3)nc2c1
inactive: [18]

Cc1nc2n(c(=O)c1CCN1CCC(c3noc4cc(F)ccc34)CC1)CCCC2
inactive: [1] | [3] | [17] | [7]

O=Nc1c(-c2c(O)[nH]c3cc(Br)ccc23)[nH]c2ccccc12
inactive: [3] | [7] | [8] | [9]
active: [12] 2.24 µM | [13] 2 µM | [14] 3.98 µM | [15] 7.94 µM | [2] 2.24 µM | [16] 2.24 µM | [6] 2.33 µM

Nc1ccn([C@@H]2O[C@H](CO)[C@@H](O)C2O)c(=O)n1 (some centres undefined)
inactive: [5] | [8] | [9] | [10]

CCOC(=O)C(C)Oc1cccc2c(=O)n(CC(=O)Nc3ccc4c(c3)OCCO4)ccc12 (centres undefined)
inactive: [4] | [5] | [6] | [8] | [9]

Oc1ccc2ccccc2c1SSc1c(O)ccc2ccccc12
inactive: [4] | [5] | [6] | [8] | [9] | [10]

CS(=O)(=O)OCCCCOS(C)(=O)=O
inactive: [18]

COc1ccccc1N1CCN(CCN(C(=O)C2CCCCC2)c2ccccn2)CC1
inactive: [3] | [4] | [5] | [6] | [7] | [8] | [9] | [10]
active: [11] 2.24 µM | [2] 7.94 µM | [16] 11.2 µM

COC(=O)[C@H](Cc1ccccc1)NC(=O)[C@@H](N)CC(=O)O (H-Asp-Phe-OMe)
inactive: [18]

Oc1ccc(-c2nc(-c3ccc(F)cc3)c(-c3ccncc3)[nH]2)cc1
active: [12] 12.6 µM | [13] 11.2 µM | [15] 11.2 µM | [2] 6.31 µM
inactive: [3] | [4] | [5] | [6] | [8] | [9]

O=C(NCC1CCCCN1)c1cc(OCC(F)(F)F)ccc1OCC(F)(F)F (centres undefined)
inactive: [1] | [3] | [17] | [7]

Nc1ccc(S(N)(=O)=O)cc1
inactive: [18]

O=c1c(O)c(-c2ccc(O)cc2O)oc2cc(O)cc(O)c12
inactive: [11] | [12] | [13] | [14] | [15] | [2] | [16] | [3] | [4] | [5] | [6] | [7] | [9] | [10]
active: [8] 18.9 µM

COc1cc2nc(N3CCN(C(=O)C4CCCO4)CC3)nc(N)c2cc1OC (centres undefined)
inactive: [15] | [19] | [3] | [17] | [4] | [5] | [6] | [7] | [8] | [9]
active: [2] 11.2 µM

Nc1nc(N)c(N=O)c(OCC2CCCCC2)n1
inactive: [8] | [9]
active: [4] 14.7 µM | [5] 14.7 µM

COc1cc2c(cc1OC)C1CC(=O)C(CC(C)C)CN1CC2 (centres undefined)
inactive: [4] | [5] | [6] | [8] | [9]

NS(=O)(=O)c1cc(C(=O)O)c(NCc2ccco2)cc1Cl
inactive: [18]

CC(C)c1ccc2c(c1)c(SC(C)(C)C)c(CC(C)(C)C(=O)O)n2Cc1ccc(Cl)cc1
active: [11] 5.01 µM | [12] 5.01 µM | [13] 6.31 µM | [14] 12.6 µM | [15] 12.6 µM | [2] 3.16 µM | [16] 11.2 µM | [17] 28.2 µM | [7] 10 µM | [8] 21.2 µM
inactive: [20] | [4] | [5] | [6] | [9]

CC1(C)C(=O)N(CCN2CCC(C(=O)c3ccc(F)cc3)CC2)c2ccccc21
inactive: [3] | [4] | [5] | [6] | [8] | [9]
active: [11] 6.31 µM | [12] 12.6 µM | [13] 11.2 µM | [2] 6.31 µM | [16] 12.6 µM

CC(=O)N1CCN(c2ccc(OC[C@H]3CO[C@](Cn4ccnc4)(c4ccc(Cl)cc4Cl)O3)cc2)CC1
inactive: [1] | [3] | [4] | [5] | [6] | [8] | [9]

O=C1c2ccccc2-c2n[nH]c3cccc1c23
inactive: [3] | [17] | [4] | [5] | [6] | [7] | [8] | [9]
active: [11] 10 µM | [13] 12.6 µM | [2] 7.94 µM

Reference: PubChem BioAssay (NCATS)
